# Measurements published in the supplement of paper PMC11150407.
# In all, about 3,000 compounds went through this assay and about 45 (2%) showed an effect of 50% or more. The list comes from a sample in which strong results are over-represented; it also holds similar structures and randomly drawn compounds.
# Tested on: MOLM1 and UCSD/AML1 (averaged)
# Assay: cell viability relative to DMSO control (POC); higher = less growth inhibition
# Details: 1 µM; 72 h
# Protocol: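 Primary viability screen in the 3q26 EVI1-high AML cell lines MOLM1 and UCSD/AML1, compounds at 1 uM for 72 h. ATP CellTiter-Glo read-out given as percent viable over DMSO control (POC), averaged over duplicates. This mapping covers the TimTec NDL-3000 natural derivative library, whose compounds are identified by TimTec catalogue codes (ST...).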
row,Compound,cell viability [%]
1,O=C(/C=C/c1cccc(Cl)c1)c1ccc(OC(=O)c2cccc([N+](=O)[O-])c2)cc1,102
2,O=C(/C=C/c1cccc([N+](=O)[O-])c1)c1ccc2c(c1)OCO2,98.1
3,COc1ccc(OC)c(NC(=O)c2cc(OC)c(OC)c(OC)c2)c1,85.9
4,COc1ccc2oc(C(Cl)(Cl)Cl)cc(=O)c2c1,3.78
5,COc1cc(C(=O)NC2Cc3ccccc3NC2=O)cc(OC)c1OC (stereo not drawn),109
6,O=C(N/N=C\c1cc(Br)cc(Br)c1OC(=O)c1cccc(F)c1)c1ccc2c(c1)OCO2,64.1
7,CCOc1ccc2oc(=O)cc(CN3CCNCC3)c2c1,90.2
8,C=CCN(C(=O)CSc1nc2c(=O)[nH]cnc2n1-c1ccccc1)c1ccccc1,98
9,COCCN1C(=O)/C(=C\c2cc(OC)c(OC)c(OC)c2)C(C(=O)OC)=C1C,101
10,COc1cc(C(=O)NCc2ccc3c(c2)OCO3)c(Br)c(OC)c1OC,105
11,COc1ccc(Nc2nc(N)c(C(=O)c3ccc(OC)c(OC)c3)s2)cc1,15.4
12,Cc1[nH]c2ccc(Br)cc2c1CCNC(=O)c1cccs1,100
13,Cc1ccc(NC(=O)CN2C(=O)S/C(=C/c3cc4c(cc3Cl)OCO4)C2=O)cc1,92
14,COc1ncnc2nc[nH]c12,100
15,COc1ccc(C(=O)Nc2ccc3ncn(C)c3c2)cc1OC,101
16,O=c1cc(-c2ccccc2Br)oc2ccc(Cl)cc12,110
17,COc1ccc(/C=C2\Oc3ccc(Br)cc3C2=O)cc1,97.7
18,CCOc1cc(/C=C2\Oc3ccc(C(=O)OC)cc3C2=O)ccc1O,16.8
19,COc1ccc(C(=O)c2sc(Nc3cccc(F)c3)nc2N)cc1OC,96.9
20,O=C(/C=C/c1ccccc1)c1ccc(O)cc1,2.68
21,COc1ccc(OCc2cc(C=O)ccc2OC)cc1,107
22,O=C(/C=C/c1ccccc1)c1cc(O)ccc1O,93.7

row,Compound,cell viability [%]
1,Cc1[nH]c2ccccc2c1CCNC(=O)c1ccc(=O)[nH]c1,96.3
2,COc1ccc(/C=C/C(=O)c2ccc(O)cc2C)cc1,22.5
3,COc1cc(N(C(C)=O)C2OC(COC(C)=O)C(OC(C)=O)C(OC(C)=O)C2OC(C)=O)c(OC)c2c(C)cc(C)nc12 (stereo not drawn),98.5
4,Cc1ccc(/C=C2\Oc3cc(O)ccc3C2=O)cc1,98.7
5,Cc1cc2oc(=O)cc(O)c2cc1C,95.7
6,CCOC(=O)C1=C(C)N(C)C(=O)NC1c1cc(Br)c(O)c(OC)c1 (stereo not drawn),116
7,CCOc1ccccc1C(=O)NCCc1c(C)[nH]c2ccccc12,105
8,COCCOC(=O)c1c(C)n(CCOC23CC4CC(CC(C4)C2)C3)c2c1cc(O)c1ccccc12,81.2
9,COc1ccc2[nH]cc(CCNC(=O)c3nn(-c4ccccc4)nc3C)c2c1,107
10,O=C(O)c1ccc2[nH]c3c(c2c1)CCCC3,95.7
11,Cc1cc(=O)[nH]c(SCC(=O)Nc2cccc(C)c2C)n1,114
12,Cc1ccc2occc(=O)c2c1,100
13,COc1cc(C(=O)N2c3ccccc3C(C)=CC2(C)C)cc(OC)c1OC,29.3
14,O=C1CC(n2nnnc2-c2ccccc2Cl)C2COC1O2 (stereo not drawn),64.4
15,CC(=O)c1nc2ccccc2n1CC(=O)NCCOc1ccccc1,98.2
16,CCOC(=O)c1c(CC(C#N)(c2ccccc2)c2ccccc2)n(C)c2cc(Br)c(OC)cc12,17.7
17,COc1ccc(/C=C/C(=O)c2ccccc2)cc1COc1ccc(Cl)cc1,106
18,O=C(/C=C/c1ccc(NC(=O)c2cc(NC(=O)C(c3ccccc3)c3ccccc3)cc(NC(=O)C(c3ccccc3)c3ccccc3)c2)cc1)c1ccccc1,94.6
19,COc1ccc(C(=O)/C=C2\C(=O)Nc3ccccc32)cc1OC,52.3
20,COC(=O)c1c(C)n(CCOc2ccc(F)cc2)c2ccc(O)cc12,96.9
21,COc1cc(C(=O)N2CCOCC2)cc(OC)c1OC,98.2
22,CC1(C(=O)O)CCC2(C)CCC3(C)C(=CC(=O)C4C5(C)CCC(OC6OC(C(=O)O)C(O)C(O)C6OC6OC(C(=O)O)C(O)C(O)C6O)CC5CCC43C)C2C1.CC1(C(=O)O)CCC2(C)CCC3(C)C(=CC(=O)C4C5(C)CCC(OC6OC(C(=O)O)C(O)C(O)C6OC6OC(C(=O)O)C(O)C(O)C6O)CC5CCC43C)C2C1.CC1(C(=O)O)CCC2(C)CCC3(C)C(=CC(=O)C4C5(C)CCC(OC6OC(C(=O)O)C(O)C(O)C6OC6OC(C(=O)O)C(O)C(O)C6O)CC5CCC43C)C2C1.[Fe] (stereo not drawn),91.5

row,Compound,cell viability [%]
1,CCOc1ccc(-c2nc(CSc3nc4c(=O)[nH]cnc4n3C)c(C)o2)cc1OC,118
2,O=[N+]([O-])C1=Cc2ccccc2OC1c1ccc2c(c1)OCO2 (stereo not drawn),2.67
3,O=C(/C=C/c1ccc(Cl)cc1Cl)c1ccc(Br)cc1,108
4,O=c1cc(C(Cl)(Cl)Cl)oc2ccc(Cl)cc12,7.16
5,O=c1cc(O)c2cc(Cl)ccc2o1,101
6,Cc1ncnc2nc[nH]c12,3.11
7,Cc1ccc(NC(=O)CSc2nc3c(=O)[nH]cnc3n2CC2CCCO2)c(Cl)c1 (stereo not drawn),98.7
8,COc1cc(C(=O)Nc2ccc3c(c2)ncn3C)cc(OC)c1OC,19
9,CCOC(=O)c1c(C)n(-c2ccccc2)c2cc(Br)c(OC)cc12,110
10,CCc1ccc2oc(=O)cc(CN3CCN(Cc4nc(-c5ccc(C)cc5)oc4C)CC3)c2c1,96.3
11,CCCCCC1CCC(=O)N1CCN=Cc1c(O)c(O)c(C(C)C)c2cc(C)c(-c3c(C)cc4c(C(C)C)c(O)c(O)c(C=NCCN5C(=O)CCC5CCCCC)c4c3O)c(O)c12 (stereo not drawn),86.9
12,CC(Cl)COC(=O)/C=C/c1ccc([N+](=O)[O-])cc1 (stereo not drawn),108
13,N#CC1=C(N)Oc2cc(O)ccc2C1c1cccc(C(F)(F)F)c1 (stereo not drawn),22.1
14,O=C(/C=C/c1ccc([N+](=O)[O-])cc1)c1cccc2ccccc12,32.8
15,Cc1ccc(-n2c(SCc3cccc(Cl)c3)nc3c(=O)[nH]cnc32)cc1,114
16,COc1ccc2c(c1)c(CC(=O)NCc1ccccn1)c(C)n2C(=O)c1ccc(Cl)cc1,84.5
17,COc1ccc(/C=C2\CCc3ccccc3C2=O)cc1,94
18,Cc1ccc2c(CN3CCN(Cc4ccc(Cl)cc4)CC3)cc(=O)oc2c1,96.2
19,COc1cc(C(=O)NC(C(=O)O)C(C)C)cc(OC)c1OC (stereo not drawn),103
20,COc1ccc(C(=O)N2CCN(Cc3cc(=O)oc4cc(C)ccc34)CC2)c(OC)c1,93
21,Cc1ccc(N2C3=C(C(=O)CC(C)(C)C3)C(c3ccc(O)cc3)C3=C2CC(C)(C)CC3=O)cc1,89.8
22,COc1cc(C(=O)Nc2ccccc2NC(=O)c2cc(OC)c(OC)c(OC)c2)cc(OC)c1OC,95.9

row,Compound,cell viability [%]
1,CCN(CC)CCC(=O)c1ccc(OC)c(OC)c1,98.6
2,CC(C)c1ccc(/C=C/C(=O)N2CCC3(O)CCCCC3C2c2ccc(F)cc2)cc1 (stereo not drawn),77.9
3,Cc1ccc2c(C)cc(=O)[nH]c2c1C,109
4,O=C(/C=C/c1ccc([N+](=O)[O-])cc1)NCc1ccc2c(c1)OCO2,97
5,COc1ccc(C(=O)/C=C/c2ccccc2)c(O)c1,101
6,O=C(N/N=C/c1cc(N=Nc2cccc3ccccc23)ccc1O)c1ccc2c(c1)OCO2,64.5
7,COc1ccc(C(=O)N2CCCc3cccc(OC)c32)cc1OC,90.1
8,COc1ccc(C(=O)c2sc(Nc3ccc(F)cc3)nc2N)cc1OC,101
9,Cc1ccc(-n2c(SCC(=O)Nc3ccccc3C(F)(F)F)nc3c(=O)[nH]cnc32)cc1,108
10,CCOC(=O)CCc1n[nH]c(=O)[nH]c1=O,88.1
11,COc1ccc(/C=C/C(=O)c2ccccc2)cc1COc1ccc(NC(C)=O)cc1,40
12,COc1ccc(/C=C/C(=O)O)cc1COc1ccccc1,101
13,COc1ccc2c(=O)cc(C(Cl)(Cl)Cl)oc2c1,5.13
14,Cc1ccc2[nH]c(C)c(CCNS(=O)(=O)c3ccc4c(c3)OCCO4)c2c1,99.4
15,CCc1ccc(-c2cc(-c3cc(OC)c(OC)c(OC)c3)[nH]c(=O)c2C#N)cc1,96.9
16,CN1CCN(Cc2c(O)ccc3cc(-c4nc5ccccc5s4)c(=O)oc23)CC1,101
17,O=c1c(O)c(-c2ccc(F)cc2)oc2cc(Cl)ccc12,100
18,Cn1c(=O)c2c(nc3n2CC(C24CC5CC(CC(C5)C2)C4)=NN3CCO)n(C)c1=O,106
19,O=C(O)/C=C/c1c(Cl)cccc1Cl,94.6
20,CN(C)S(=O)(=O)Nc1ccc(S(=O)(=O)N2CCc3ccccc3C2)cc1,98.2
21,COc1ccc(OC)c2c(C)cc(SCC(=O)c3ccc4c(c3)OCCO4)nc12,101
22,CCCCCCOC(=O)c1ccccc1NC(=O)c1c(O)c2ccccc2[nH]c1=O,97.5

row,Compound,cell viability [%]
1,CCOC(=O)c1ccc2[nH]c(=O)c(C)c(O)c2c1,108
2,N#CC1=C(N)Oc2cc(O)ccc2C1c1cccc([N+](=O)[O-])c1 (stereo not drawn),101
3,CCC1C/C(=C\c2ccc(OC)cc2)C(=O)/C(=C/c2ccc(OC)cc2)C1 (stereo not drawn),12.8
4,O=c1[nH]c(=O)n(C2CC(O)C(CO)O2)cc1C(F)(F)F (stereo not drawn),29.6
5,COc1ccc(-c2cc(C(F)(F)F)nc(SC3CC(O)C4OCC3O4)n2)cc1OC (stereo not drawn),98.4
6,O=C(CSc1nc2c(=O)[nH]cnc2n1-c1ccccc1)NC1CCCC1,91.7
7,N#CC1=C(N)Oc2[nH]c(=O)[nH]c(=O)c2C1c1ccccc1F (stereo not drawn),94.3
8,COc1ccc(C2c3[nH]c4ccccc4c3CCN2C(=O)/C=C/c2cc(OC)c(OC)c(OC)c2)cc1 (stereo not drawn),32.6
9,CCc1ccc(C2C(C#N)=C(N)Oc3cc(O)ccc32)cc1 (stereo not drawn),110
10,COc1ccc(/C=C/C(=O)N2CCc3c([nH]c4ccccc34)C2c2ccc(OC)cc2)cc1 (stereo not drawn),90.2
11,C=CCN(C(=O)CSc1nc2ccccc2c(=O)[nH]1)c1ccccc1,88.4
12,COc1cc(/C=C/C(=O)c2ccc(C(=O)/C=C/c3cc(OC)c(OC)c(OC)c3)cc2)cc(OC)c1OC,106
13,CCn1c2ccccc2c2cc(/C=N/NC(=O)c3cc(OC)c(OC)c(OC)c3)ccc21,10.7
14,O=C(Cn1c(=O)cc(C(=O)N2CCCCC2)c2ccccc21)Nc1ccc(F)cc1,89.9
15,CCN(CC)c1ccc2[nH]c3c(C(N)=O)cc(=O)c(=O)c=3oc2c1,3.99
16,COc1cc(C(=O)N2CCN(C(=O)c3cccc(Cl)c3)CC2)cc(OC)c1OC,102
17,COc1cc(C2C(C#N)=C(N)Oc3n[nH]c(C)c32)ccc1O (stereo not drawn),110
18,O=c1[nH]c(=O)n(C2C[C@H](O)[C@@H](CO)O2)cc1I (stereo partly drawn),89.8
19,CC1(C)C2CCC1(CS(=O)(=O)Nc1ccncc1)C(=O)C2 (stereo not drawn),106
20,O=C(CSc1nc2ccccc2c(=O)[nH]1)NCc1ccccc1Cl,107
